Results on five compounds are retold here after PubChem BioAssay (NCATS).

Experiment [1] in a line: Cell Viability - Jurkat (AID 426;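 active = dose-dependent loss of cell ATP signal giving a full or clear fitted curve, ranked by lower potency value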; also: potency is read from the fitted curve at half-maximal effect). As to conditions: qHTS. A digest of the protocol:
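Cytotoxicity was scored as loss of cellular ATP, measured by luciferase-based luminescence, in Jurkat clone E6-1 cells after 40 h compound treatment; tamoxifen and doxorubicin served as positive controls.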
A general note: In qHTS, concentration-response curves come from the screen itself.

The nature of experiment [2]: Cell Viability - Hek293 (AID 427;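 active = compounds whose dose-response curve shows a full or clear partial loss of cell viability, called from curve shape rather than a numeric limit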;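 also: potency is read from the fitted curve at half-maximal effect; cells exposed to compound for 40 hours at 37 °C before reading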). Conditions: qHTS. A digest of the protocol: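 HEK293 cells in complete medium were exposed to compound for 40 hr at 37 °C, then cellular ATP was read by CellTiter-Glo luminescence. Data were normalized to DMSO (basal) and 100 uM tamoxifen (100% inhibition), and AC50 came from Hill fits.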
A short description of experiment [3]: Cell Viability - HepG2 (AID 433; calls by dose curve;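 also: potency is read from the fitted curve at half-maximal effect; potency for ATP loss meaning cytotoxicity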). As to conditions: qHTS. A digest of the protocol: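 Cytotoxicity is scored as loss of intracellular ATP in HepG2 cells exposed to compounds for 40 h. Concentration-response curves, normalized to DMSO and 100 uM tamoxifen, give AC50 values.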
Experiment [4] can be described thus: Cell Viability - HUV-EC-C (AID 542). Also: % is scaled to controls: 0 for no effect and ±100 for the full control effect; nearly all actives have a fitted effect of over 35% in size. As to conditions: HUV-EC-C endothelial cell viability, qHTS; series mostly up to 92.2 µM. A digest of the protocol:
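Concentration-dependent ATP loss in HUV-EC-C cells is the measure. Exposure lasts 40 hr at 37 °C; luminescence follows CellTiter-Glo addition, and Hill fits give AC50.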

Experiment [5] can be described thus: Cell Viability - H-4-II-E (AID 543). Also: nearly all actives have a fitted effect of over 35% in size. Also: potency is read from the fitted curve at half-maximal effect. As to conditions: H-4-II-E rat hepatoma viability; series mostly up to 92.2 µM. A digest of the protocol:
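AC50 from Hill-modelled qHTS concentration-response curves. H-4-II-E rat hepatoma cells in complete medium, 40 hr exposure at 37 °C, viability by CellTiter-Glo ATP luminescence.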

Experiment [6] can be described thus: Cell Viability - SH-SY5Y (AID 544). Also: nearly all actives have a fitted effect of over 55% in size. As to conditions: SH-SY5Y neuroblastoma cell viability; series mostly up to 92.2 µM. In outline: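 Quantitative HTS in SH-SY5Y neuroblastoma cells, 40 hr treatment at 37 °C, ATP content by luciferase luminescence; AC50 from Hill fits.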
Experiment [7] can be described thus: Cellular Toxicity (caspase-3) SHSY5Y (AID 657). Conditions: SH-SY5Y caspase-3 activation, DMSO zero, 10 µM staurosporine = 100%; series mostly up to 91.7 µM. A digest of the protocol: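 Cells plated and incubated 5 h at 37 °C, dosed over a concentration range, incubated 16 h, then given Caspase-Glo 3/7 reagent for 1 h at room temperature before luminescence reading. Staurosporine (10 uM) defined full stimulation.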

A short description of experiment [8]: Cellular Toxicity (caspase-3) SK-N-SH (AID 661). Conditions: SK-N-SH caspase-3 activation, qHTS, DMSO as zero, staurosporine as full; series mostly up to 91.7 µM. In outline: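 Apoptosis readout in SK-N-SH neuroblastoma: Caspase-Glo 3/7 luminescence following 16 hr treatment in complete culture medium. Normalization used DMSO and 10 uM staurosporine controls.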

The nature of experiment [9]: Cellular Toxicity (caspase-3) H-4-II-E (AID 663).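 Also: cells exposed to compound for 16 hr before readout.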 Conditions: H-4-II-E rat hepatoma; Potency: caspase-3 activation; series mostly up to 92.2 µM. A digest of the protocol:
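H-4-II-E rat hepatoma, 1500 cells/well, 5 hr settle at 37 °C; compound 16 hr, 37 °C, complete medium; Caspase-Glo 3/7, 20 min RT; luminescence. DMSO = 0%, 100 uM tamoxifen = 100%; Hill-equation AC50.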

Experiment [10] in a line: Cellular Toxicity (caspase-3) N2a (AID 665).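 Also: compound exposure lasted 16 h at 37 °C before readout.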 As to conditions: N2a cells, luminescence, normalized: DMSO 0%, 10 µM staurosporine 100%; series mostly up to 92.2 µM. In outline:
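Concentration-response qHTS: compound-induced caspase-3/7 luminescence in N2a cells (16 h, 37 °C), relative to DMSO and 10 uM staurosporine controls; AC50 obtained using the standard Hill equation.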

The nature of experiment [11]: Cellular Toxicity (caspase-3) NIH 3T3 (AID 666).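 Also: caspase signal read after 16 h compound exposure; 0% = DMSO basal and 100% = 100 µM tamoxifen stimulation.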 Conditions: NIH 3T3 caspase-3 activation, apoptosis/toxicity, 0% DMSO, 100% is 100 µM tamoxifen; series mostly up to 92.2 µM. A digest of the protocol: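 Activity: caspase-3/7 induction, NIH 3T3 cells, 16 hr treatment at 37°C, luminescent Caspase-Glo detection; AC50 via Hill equation.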
Experiment [12] in a line: MultiTox-Fluor Cytotoxicity Assay - LYMP1-001 - Dead Cells (AID 946).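 Also: 0% = DMSO and 100% = tetraoctylammonium bromide.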 As to conditions: LYMP1-001 lymphoblastoid cells, dead-cell protease fluorescence; series mostly up to 92.2 µM. A digest of the protocol:
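LYMP1-001 lymphoblastoid cells (2500/well) treated 16 h at 37 C. Dead-cell protease cleavage of bis-AAF-R110 read at Ex/Em 485/520. Normalized to DMSO and 15 uM tetraoctylammonium bromide; AC50 from Hill fits.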

Experiment [13] in a line: Cell Viability - LYMP1-002 - Assay at 16 hr (AID 948).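 Also: 0% = DMSO alone and full effect = 92 µM tetraoctylammonium bromide.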 As to conditions: LYMP1-002 lymphoblastoid cell viability; series mostly up to 92.2 µM. In outline: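 Acute cytotoxicity is scored as a concentration-dependent fall in intracellular ATP in a human lymphoblastoid line (LYMP1-002) after 16 hr compound exposure at 37 C, measured by luciferase luminescence.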
The nature of experiment [14]: MultiTox-Fluor Cytotoxicity Assay - LYMP1-002 - Live Cells (AID 955). Also: % is scaled to controls: 0 for no effect and ±100 for the full control effect. As to conditions: LYMP1-002 lymphoblastoid live-cell protease fluorescence viability; series mostly up to 46.1 µM. A digest of the protocol:
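In this qHTS viability format, lymphoblastoid cells (LYMP1-002, human) received compound for 16 hr at 37 C. Fluorogenic GF-AFC cleavage by viable cells was detected at 405/510 nm after 1 h at room temperature.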

Experiment [15] can be described thus: MultiTox-Fluor Cytotoxicity Assay - LYMP1-003 - Dead Cells (AID 961).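 Also: 0% = DMSO and 100% = tetraoctylammonium bromide; nearly all actives have a fitted effect of over 70% in size.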 Conditions: LYMP1-003 lymphoblastoid cells, dead-cell protease fluorescence; series mostly up to 92.2 µM. A digest of the protocol:
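LYMP1-003 human lymphoblastoid cells (2500/well) exposed to compound 16 h at 37 C in complete medium; dead-cell protease read with bis-AAF-R110 fluorescence (Ex/Em 485/520) after 60 min at room temperature. Normalized to DMSO and 15 uM tetraoctylammonium bromide; AC50 from Hill fit.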

The nature of experiment [16]: Cell Viability - LYMP2-003 (AID 965).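 Also: cells exposed to compounds for 24 h before reading; 0% = DMSO only and full effect = 92 µM tetraoctylammonium bromide; nearly all actives have a fitted effect of over 50% in size.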 Conditions: LYMP2-003 lymphoblastoid cell viability; series mostly up to 92.2 µM. A digest of the protocol:
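Acute cytotoxicity is scored as a concentration-dependent drop in intracellular ATP, measured by luciferase luminescence in human lymphoblastoid cells treated for 24 hours at 37 C. AC50 values derive from Hill-equation modelling.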

Experiment [17] is described as follows: Cell Viability - LYMP2-020 (AID 986).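 Also: cells exposed to compound for 24 h at 37 °C; plate controls were DMSO only for no effect and tetraoctylammonium bromide at 92 µM for full effect; nearly all actives have a fitted effect of over 55% in size.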 Conditions: series mostly up to 92.2 µM. A digest of the protocol:
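Cells at 2500 per well receive a 24 hr compound exposure at 37 C. Viability is measured as ATP-dependent luciferase luminescence, with AC50 modeled from qHTS concentration-response curves.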

Experiment [18] in a line: Cell Viability - LYMP2-022 (AID 987).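 Also: 0% = DMSO alone and full effect = tetraoctylammonium bromide at 92 µM; nearly all actives have a fitted effect of over 55% in size.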 Conditions: LYMP2-022 lymphoblastoid cell viability; series mostly up to 92.2 µM. A digest of the protocol: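 In this qHTS cytotoxicity screen, compound titrations were incubated 24 hr at 37 C with human lymphoblastoid cells in complete medium. Luciferase-based ATP luminescence provided the viability signal.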
Experiment [19] is described as follows: Cell Viability - LYMP2-024 (AID 988).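 Also: plate controls were DMSO only for no effect and 92 µM tetraoctylammonium bromide for full effect; nearly all actives have a fitted effect of over 60% in size.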 As to conditions: LYMP2-024 lymphoblastoid cell viability; series mostly up to 92.2 µM. A digest of the protocol:
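Cells at 2500 per well received compound for 24 hr after a 5 hr settling period. Viability was scored by CellTiter-Glo luminescence, with AC50 from Hill fits.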

A short description of experiment [20]: qHTS assay for small molecule antagonists of retinoid X receptor alpha signaling (AID 588546).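 Also: cells stimulated with 9-cis-retinoic acid as agonist; % is scaled to controls: 0 for no effect and ±100 for the full control effect.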 Conditions: HEK293T RXRa-UAS-bla, beta-lactamase ratio, antagonist mode; measured here: W530 green channel, cytotoxicity proxy. In outline: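 Beta-lactamase reporter inhibition, read as CCF4 fluorescence ratio (ex 405, em 460/530 nm) after 2 h at RT. HEK293T UAS-bla cells, 2500/well, were stimulated with 9-cis-RA at 500 or 100 nM final alongside test compound for 18 h at 37 C.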

Where “and” joins values, the source holds several entries; their conditions need not be identical. Equal entries are not always repeated. Results filed as inconclusive are left out. Calls of active or inactive are those of the source. Unless noted, calls follow the shape of the dose curve; as a rule, active = well fitted curve in the direction sought with a large enough effect; inconclusive = small, poorly fitted or top-dose-only effect, or another doubt; inactive = no such curve, though single readings can be large; an effect the other way counts as inactive or inconclusive.

As to `CCCCCCCCCCCCCCC1CO1` (stereo unspecified), the Potency in [1], in experiment [2] and in [3] was > 92 µM (inactive) throughout. The compound was called inactive in experiment [4], in [7], in experiment [8], in experiment [10] and in experiment [11]. Further, the Potency result in experiment [5], in experiment [6], in experiment [9], in experiment [12], in experiment [13] and in experiment [14] was “inactive” each time. Moreover, the Potency result in [15], in experiment [16], in experiment [17], in experiment [18] and in experiment [19] was “inactive” throughout. Besides, in [20], the max response was -4.45% and -4.75%.

As to `Cc1ccc(N)c([N+](=O)[O-])c1`, the Potency in experiment [1], in experiment [2] and in experiment [3] was > 92 µM (inactive) in each case. Further, the outcome in experiment [4], in experiment [7], in experiment [8], in experiment [10] and in experiment [11] was inactive. In addition, the Potency result in experiment [5], in experiment [6], in experiment [9], in experiment [12], in experiment [13] and in experiment [14] was “inactive” each time. Also, the Potency result in [15], in experiment [16], in experiment [17], in experiment [18] and in experiment [19] was “inactive” throughout. Also, the max response in [20] was -10.8% and -10%.

Regarding `CN(C)CCCCCCN(C)C`, the Potency in [1], in [2] and in experiment [3] was > 92 µM (inactive) throughout. The compound was called inactive in [4], in experiment [7], in experiment [8], in experiment [10] and in [11]. For the same compound, the Potency result in experiment [5], in [6], in [9], in experiment [12], in experiment [13] and in experiment [14] was “inactive” throughout. The Potency entry in experiment [15], in experiment [16], in experiment [17], in [18] and in experiment [19] was “inactive” each time. Besides, the max response in [20] is -0.59%.

In the case of `c1ccccc1`, the Potency in experiment [1], in [2] and in experiment [3] was > 92 µM (inactive) in each case. Further, the call in experiment [4], in [7], in experiment [8], in experiment [10] and in [11] was inactive. Also, the Potency result in experiment [5], in experiment [6], in experiment [9], in experiment [12], in experiment [13] and in experiment [14] was “inactive” throughout. Moreover, the Potency entry in experiment [15], in [16], in [17], in experiment [18] and in [19] was “inactive” throughout. The max response in experiment [20] was 6.17% [middle of 4 runs].

As to `S=C1NC=NC2N=CNC12` (stereo unspecified), the Potency is 0.128 µM (active) in [1], 1.03 µM (active) in experiment [2], 1.23 µM (active) in experiment [3] and 0.158 µM (active) in experiment [5]. For the same compound, the outcome in experiment [4], in experiment [7], in experiment [8] and in experiment [11] was inactive. Also, the Potency entry in experiment [9], in experiment [12], in experiment [14], in [15], in experiment [17] and in experiment [18] was “inactive” throughout. In addition, the Potency result in experiment [19] was “inactive”. In experiment [20], the max response turned out to be 4.27%.
